These entries were drawn from the full list.
aSyn 5UTR act = Activators working through SNCA 5'UTR binding (MLPCN) | alpha-synuclein 5'UTR reporter, activators screen | activity score, % (tested at 7.5 µM), hits read low | hit rate 7.1% among 300,000; in the data active = activity score below about -60%
The depositor's hits bear a star.

What do the screens show for `Cc1ccc(NC(=O)OC(C)CNC(=O)Oc2cccc(C)c2)cc1` (centres undefined)?
aSyn 5UTR act: -93.0*

Results for CC(C)C(=O)Nc1ccc(C(=O)c2ccccc2)cc1 ?
aSyn 5UTR act: -87.6*

What do the screens show for `O=C(Nc1ccc(CN2CCCCC2)cc1)c1c(F)c(F)c(F)c(F)c1F`?
aSyn 5UTR act: -63.0*

What do the screens show for `NC(=S)N/N=C/c1cccc(O)c1O`?
aSyn 5UTR act: -94.0*

How did COc1ccc(NC(=O)COc2ccc(/C=N/NC(=O)c3cccnc3)cc2OC)cc1 do in these assays?
aSyn 5UTR act: -105.2*

How did CCC(C)(C)NC(=O)CCCSc1nc2ccccc2s1 do in these assays?
aSyn 5UTR act: -153.6*

What do the screens show for `O=C(c1ccc(-c2cccc(C(F)(F)F)c2)o1)N1CCOCC1`?
aSyn 5UTR act: -71.2*

How did CC(C)Oc1ccc(C(=O)Nc2ncn[nH]2)cc1 do in these assays?
aSyn 5UTR act: -65.0*

What do the screens show for `c1ccc2c(c1)CCN(c1nc3cc4c(cc3s1)OCO4)C2`?
aSyn 5UTR act: -121.9*

What do the screens show for `c1csc(-c2nc3ccccc3s2)c1`?
aSyn 5UTR act: -147.7*

How did COc1ccc(OC)c(NS(=O)(=O)c2ccc(N3CCCC3=O)cc2)c1 do in these assays?
aSyn 5UTR act: 110.7

How did COC(=O)c1c(NC(=O)c2nc3ccccc3s2)sc2c1CC(C)(C)NC2(C)C do in these assays?
aSyn 5UTR act: 104.2

How did Fc1ccc(Nc2ccc(-c3ccc(F)cc3)nn2)cc1 do in these assays?
aSyn 5UTR act: -161.4*

Results for COCC(C)N1CCC(Oc2cccc(C(=O)NCCc3ccccc3)c2)CC1 (centres undefined) ?
aSyn 5UTR act: -71.8*

Results for C=CCc1cccc(CNc2cnc3ccccc3c2)c1O ?
aSyn 5UTR act: -94.5*

Results for CC(C)(C)c1ccc(C(=O)Nc2ncn[nH]2)cc1 ?
aSyn 5UTR act: -134.3*

What do the screens show for `Cc1ccc(-c2nc3ccccn3c2C=O)cc1`?
aSyn 5UTR act: -107.9*

How did COc1cccc(CN(C)C(=O)c2ccc(COc3ccc(Cl)cc3)cc2)c1OC do in these assays?
aSyn 5UTR act: -101.2*

Results for CC1=CC(C)(C)N(C(=O)CNC2CCCC2)c2cc(C)ccc21 ?
aSyn 5UTR act: -107.3*

How did COc1ccccc1C(=O)NNC(=S)NC(=O)c1cc(OC)c(OC)c(OC)c1 do in these assays?
aSyn 5UTR act: 72.5

What do the screens show for `O=C(c1cccs1)N1N=C(c2ccc(O)cc2)CC1c1ccccc1` (centres undefined)?
aSyn 5UTR act: -71.7*

What do the screens show for `Cc1cc(NC(=O)C2CCCCC2)ncc1NC(=O)c1ccccn1`?
aSyn 5UTR act: -73.2*

Results for CCOC(=O)N/N=C/c1cc(C)n(-c2ccccc2)c1C ?
aSyn 5UTR act: -74.6*

What do the screens show for `COc1ccc(-c2oc3ccccc3c2C(=O)OCc2ccccc2)cc1`?
aSyn 5UTR act: -101.6*

Results for COC(=O)c1sc2nc3c(cc2c1N)COC(C)(C)C3 ?
aSyn 5UTR act: -131.0*

What do the screens show for `Oc1csc(Cc2nc(-c3ccc(Br)cc3)cs2)n1`?
aSyn 5UTR act: -291.0*

What do the screens show for `COc1cccc(/C=C2\CCC(C3CCCC3)C2=O)c1OC` (centres undefined)?
aSyn 5UTR act: -163.3*

Results for COC(=O)C1=C(C)N(Cc2ccccc2)C(=NCc2cccc(C(F)(F)F)c2)N[C@H]1c1cccc(F)c1 ?
aSyn 5UTR act: 56.6

How did COc1ccccc1-c1cc(C(=O)N2CCOCC2)no1 do in these assays?
aSyn 5UTR act: -125.0*

What do the screens show for `COc1ccc(-n2cnc3sc(-c4ccccc4)cc3c2=O)cc1`?
aSyn 5UTR act: -118.5*

How did CC(=O)Nc1cccc(NC(=S)Nc2cccc3ccccc23)c1 do in these assays?
aSyn 5UTR act: -116.1*

Results for COc1ccc(NC(=O)Nc2ccccc2OC)cc1 ?
aSyn 5UTR act: -95.8*

How did Clc1ccc(N=C2SCC3CCCCN23)cc1 (centres undefined) do in these assays?
aSyn 5UTR act: -144.7*

How did O=C(Nc1ccccc1)c1ccc(OC(=O)c2cc3ccccc3o2)cc1 do in these assays?
aSyn 5UTR act: -83.9*

How did C=C1C(=O)O[C@@H]2C[C@@H](C)[C@@H]3C=CC(=O)[C@@]3(C)[C@@H](OC(C)=O)[C@H]12 do in these assays?
aSyn 5UTR act: 95.4

What do the screens show for `Cc1cccc(C=Nc2ccccc2C(N)=O)c1`?
aSyn 5UTR act: -69.8*

What do the screens show for `Nc1cc(N)nc(SCCOc2ccccc2F)n1`?
aSyn 5UTR act: -81.3*

What do the screens show for `CCCCC(=O)N1CCCC(c2nc(-c3cccc(OC)c3)no2)C1` (centres undefined)?
aSyn 5UTR act: -141.3*

What do the screens show for `S=C(NCCN1CCOCC1)Nc1ccc(-c2nc3ccccc3[nH]2)cc1`?
aSyn 5UTR act: -129.3*

How did Nc1nc(-c2ccc3ccccc3c2)cs1 do in these assays?
aSyn 5UTR act: -192.8*

How did COc1ccc(OCc2cc(C(=O)NCCc3ccccc3)no2)c(Cl)c1 do in these assays?
aSyn 5UTR act: -95.3*

What do the screens show for `Cc1ccc(N2CCN(c3ccc(NCc4nc5ccccc5n4C)cc3)CC2)cc1`?
aSyn 5UTR act: -89.4*

What do the screens show for `O=C(CCl)N1CCCC1c1ccc2c(c1)OCCO2` (centres undefined)?
aSyn 5UTR act: -151.8*

What do the screens show for `Cc1nn(C)c(C(=O)Nc2ccc(Br)cc2F)c1Br`?
aSyn 5UTR act: -110.1*

What do the screens show for `CCOC(=O)c1ccc(NC(=O)C23CCC(C)(C(=O)O2)C3(C)C)cc1` (centres undefined)?
aSyn 5UTR act: -106.0*

What do the screens show for `Brc1ccc(-c2nnc(Cc3ccccc3)o2)cc1`?
aSyn 5UTR act: -169.1*

What do the screens show for `CCOc1ccc(/C=C/c2nc(C#N)c(NCCCOC)o2)cc1`?
aSyn 5UTR act: -149.5*

What do the screens show for `Cc1ccc(-c2noc(COc3ccccc3C)n2)cc1`?
aSyn 5UTR act: -86.4*

Results for COc1ccc(/C=C(\C#N)C(=O)OCC(=O)Nc2ccc(-c3nc4ccc(C)cc4s3)cc2)cc1 ?
aSyn 5UTR act: -69.6*

Results for Clc1ccccc1-c1nc(-c2ccncc2)no1 ?
aSyn 5UTR act: -112.0*

What do the screens show for `COc1cc(SC)ccc1C(=O)Nc1ccccc1C#N`?
aSyn 5UTR act: -192.2*

How did N#C/C(=N\Nc1ccc(Cl)cc1)C(=N)N1CCCCCC1 do in these assays?
aSyn 5UTR act: -133.4*

Results for COc1ccccc1NC(=O)c1nc(S(=O)(=O)Cc2ccccc2)ncc1Cl ?
aSyn 5UTR act: 70.9

How did O=C(Nc1ccccc1)c1cc2ccccc2o1 do in these assays?
aSyn 5UTR act: -112.1*

Results for O=C(CCC1CCCCC1)Nc1ccccc1O ?
aSyn 5UTR act: -162.6*

How did CCOc1ccc(CNc2nc3ccccc3n2C)cc1 do in these assays?
aSyn 5UTR act: -125.2*

How did O=C(NC(=S)Nc1cccc([N+](=O)[O-])c1)c1ccccc1 do in these assays?
aSyn 5UTR act: -169.5*

How did COc1ccc2c(c1)CCc1sc(NC(=O)c3ccco3)nc1-2 do in these assays?
aSyn 5UTR act: -114.0*

What do the screens show for `COC(=O)c1cc(Br)ccc1-c1ccc(/C=N/n2nnnc2N)o1`?
aSyn 5UTR act: 55.1

Results for Cc1ccc2nc(CCc3ccc(N)cc3)[nH]c2c1 ?
aSyn 5UTR act: -135.9*
